Assay outcomes from PubChem.
Most compounds without a hit are left out; they make up all but 1.6% or so of the library.
KCNQ2 inh = rat KCNQ2 potassium channel inhibitors, primary screen, cell-based, CHO-K1, FluxOR thallium flux, B-score | Potassium voltage-gated channel subfamily KQT member 2 (Rattus norvegicus), O88943 | AID 2156, 2009 | hit rate 1.1% among 310,000 | B-score at 10 µM | 20 min; hits give low values;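 active = fluorescence ratio B-score at most minus 3 library SDs, with starting brightness B-score within 2 library SDs, cut at about -5.5 in these data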
Target sequence (O88943 whole entry, looked up): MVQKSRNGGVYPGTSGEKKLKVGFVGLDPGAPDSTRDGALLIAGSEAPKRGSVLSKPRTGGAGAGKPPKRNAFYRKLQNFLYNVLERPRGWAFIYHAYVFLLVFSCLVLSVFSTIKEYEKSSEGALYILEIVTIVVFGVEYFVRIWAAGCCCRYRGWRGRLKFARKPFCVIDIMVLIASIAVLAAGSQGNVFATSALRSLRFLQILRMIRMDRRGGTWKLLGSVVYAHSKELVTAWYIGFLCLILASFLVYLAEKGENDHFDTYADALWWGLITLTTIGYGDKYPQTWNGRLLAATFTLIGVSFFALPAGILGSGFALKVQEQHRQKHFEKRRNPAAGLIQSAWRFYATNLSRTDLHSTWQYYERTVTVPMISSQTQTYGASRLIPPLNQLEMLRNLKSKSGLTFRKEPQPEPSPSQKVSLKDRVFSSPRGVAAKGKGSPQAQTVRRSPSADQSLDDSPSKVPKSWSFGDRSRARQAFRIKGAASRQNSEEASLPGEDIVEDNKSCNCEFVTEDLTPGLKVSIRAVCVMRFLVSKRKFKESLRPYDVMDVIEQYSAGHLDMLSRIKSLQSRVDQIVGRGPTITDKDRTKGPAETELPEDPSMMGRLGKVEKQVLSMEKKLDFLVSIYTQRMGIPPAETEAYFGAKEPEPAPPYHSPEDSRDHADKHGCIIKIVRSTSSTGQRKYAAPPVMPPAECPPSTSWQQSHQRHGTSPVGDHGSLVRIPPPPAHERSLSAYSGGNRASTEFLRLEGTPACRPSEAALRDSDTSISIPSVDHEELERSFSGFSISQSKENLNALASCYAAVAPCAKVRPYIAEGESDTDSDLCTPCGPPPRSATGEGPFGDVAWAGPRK
KCNQ2 enhance = potentiators of rat KCNQ2 potassium channel. hit rate 0.54% among 310,000. B-score at 10 µM. Potassium voltage-gated channel subfamily KQT member 2 (Rattus norvegicus), O88943. CHO-K1 KCNQ2, FluxOR thallium flux fluorescence; hits give high values;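 active = fluorescence ratio B-score at least 3 SD of library B-scores, with initial fluorescence B-score within 3 of them, cut at about 5.3 in these data; same plate scores as AID 2156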;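 also: B-score of peak minus minimum over baseline fluorescence ratio after K+ and Tl+ stimulus; positive B-score means potentiation of KCNQ2 with more thallium influx and brighter signal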
Starred values were filed as active, the others as inactive; i = inactive; nt = no result shown.

SMILES	KCNQ2 inh	KCNQ2 enhance
O=C(NNC(=O)c1cc(-c2ccccc2)nc2ccccc12)Nc1cccc(Cl)c1	-6.3*	-6.3
O=C(CN1CCN(S(=O)(=O)c2ccc(Cl)cc2)CC1)NC1CC1	i	nt
COc1ccc(OC)c(-c2cc(C(=O)Nc3cccc(Cl)c3)no2)c1	-7.5*	-7.5
COc1cccc(/C=C/C(=O)OCC(=O)NCCC2=CCCCC2)c1	i	nt
COc1ccc(-n2cccc2C=O)cc1	i	0.01
COc1cc(OC)cc(C(=O)Nc2nc(CC(=O)NCc3ccc(F)cc3)cs2)c1	i	nt
O=C(Nc1ccc(F)c(F)c1)c1ccc(F)c(S(=O)(=O)N2CCC3(CC2)OCCO3)c1	i	5.4*
C/C(=C\c1ccccc1)C(=O)N1CCN(c2cccc(C(F)(F)F)c2)CC1	-6.2*	-6.2
Nc1c(C(=O)NCc2ccc(Cl)cc2)sc2nc3c(c(C(F)(F)F)c12)CCC3	-6.1*	-6.1
COc1ccc(C(C)(C)C)cc1NC(=O)Cn1cnnn1	i	1.1
CN(CC(=O)Nc1cccc(F)c1)C(=O)c1ccccc1CCc1ccccc1	-6.2*	-6.2
O=C(NCC(c1ccco1)N1CCc2ccccc2C1)C(=O)Nc1cc(F)ccc1F (stereo not drawn)	-6.2*	-6.2
COc1ccc(NC(=O)CS(=O)(=O)Cc2ccccc2)c([N+](=O)[O-])c1	i	nt
COc1cccc(NC(=O)c2cc3cccc(OC)c3o/c2=N\O)c1	-7.1*	-7.1
CCOC(=O)C1CCCN(C(=O)Cn2nc(C)n3c(cc4c(OC)cccc43)c2=O)C1 (stereo not drawn)	i	0.99
Cc1ccccc1C(=O)O/N=C/c1c(N2CCOCC2)n(C)c2ccccc12	-7.6*	-7.6
O=C(c1ccc(Br)cc1)N1CCN(Cc2ccccc2)CC1	i	nt
O=C(O)C1C2CCC(O2)C1C(=O)Nc1ccc(F)c(Cl)c1 (stereo not drawn)	i	nt
Cc1c(CCOC(=O)C2C3CC4CC(C3)CC2C4)sc[n+]1CC(=O)c1ccc(Br)cc1 (stereo not drawn)	-7.2*	-7.2
Cc1ccc(S(=O)(=O)N2CCN(C(=O)CCn3cncn3)CC2)cc1C	i	2
COc1ccc(CNC(=O)C2CCCN(S(=O)(=O)c3ccccc3)C2)cc1 (stereo not drawn)	i	nt
Cc1ccc(-n2nc(C)c3c(C)c(CCC(=O)Nc4ccc(CN5CCCC5)cc4)c(C)nc32)cc1	-7.9*	-7.9
COc1ccc(-c2cnc3n2CCCCC3)cc1	i	nt
O=S(=O)(NC1CCCCC1)c1ccc(Cl)s1	i	1.7
CC(C)c1nc(SCC(=O)N2CCCC2)c2c(=O)n(C)c(=O)n(C)c2n1	i	3.8
SMILES	KCNQ2 inh	KCNQ2 enhance
Cc1ccc(SCCNC(=S)Nc2ccccc2)cc1	i	nt
Cc1ccc2nccc(C(=O)N3CCCC(N4CCN(c5ccc(F)cc5)CC4)C3)c2c1 (stereo not drawn)	-6.5*	-6.5
COc1ccc(Cl)cc1NS(=O)(=O)c1cccc(C(=O)NCC2(N(C)C)CCCCC2)c1	i	nt
Cc1cc(Sc2nc(N)ncc2[N+](=O)[O-])ncn1	i	nt
COC(=O)c1sccc1NC(=O)C1CC2CCC1C2 (stereo not drawn)	i	1.1
COc1cccc(CNS(=O)(=O)c2ccc3c(c2)oc(=O)n3C)c1	i	2.7
COc1ccc(C(NC(=O)CN2CCCCCC2)c2ccc(OC)cc2)cc1	i	nt
COc1ccc(OC)c(C(c2nnnn2Cc2ccco2)N2CCN(C)CC2)c1 (stereo not drawn)	i	nt
COc1ccc(/C=N/NC(=O)c2cc3c(ccc4ccccc43)o2)c(OC)c1	-6.3*	-6.3
CC1CCCN(CC(=O)Nc2ccc(S(=O)(=O)N3CCCC3)cc2)C1 (stereo not drawn)	i	0.35
Cc1sc2nc(CN3CCN(c4ccc(O)cc4)CC3)[nH]c(=O)c2c1C	i	0.07
CC1CCN(S(=O)(=O)c2ccc(S(=O)(=O)N3CCCC3)cc2)CC1	i	nt
Cc1ccc(S(=O)(=O)NCc2csc(-c3cccs3)n2)cc1	i	nt
O=C(Nc1nc2ccccc2s1)C1CCCN1S(=O)(=O)c1ccc(Cl)cc1 (stereo not drawn)	-5.6*	-5.6
CC1Cc2nc(SCC(=O)NCC3CCCO3)n(C)c(=O)c2S1 (stereo not drawn)	i	nt
O=[N+]([O-])c1cnc(Sc2ccncn2)s1	i	nt
COCCN(C(=O)COC(=O)CCC(=O)c1cccs1)c1c(N)n(Cc2ccccc2)c(=O)[nH]c1=O	i	1.2
CCOC(=O)C1=C(C)N=c2s/c(=C\c3ccc(O)c([N+](=O)[O-])c3)c(=O)n2C1c1ccccc1OC (stereo not drawn)	-7.2*	-7.2
CC(NC(=O)c1ccc(Br)cc1)C(=O)NC1=NCCS1 (stereo not drawn)	i	7.4*
COc1ccc(N2C(=O)/C(=C\c3ccco3)N=C2SCC(=O)N(C(C)C)C(C)C)cc1Cl	i	nt
Cn1c(C(=O)N(Cc2ccccc2)Cc2cccs2)cc2sccc21	i	nt
CCc1ccc(N(CC)C(=O)c2cn(C)c(=O)c3ccccc23)cc1	i	0.61
O=C(Nc1nc(-c2ccc(Cl)cc2Cl)cs1)c1ccc(OCC2CCCO2)cc1 (stereo not drawn)	i	nt
CCN1CCN(C(=O)c2cnn3c(C(F)F)cc(-c4ccc(C)cc4)nc23)CC1	i	0.37
Clc1ccc(-c2nnc(-c3ccc(Br)cc3)c(N3CCSCC3)n2)cc1	-7*	-7
SMILES	KCNQ2 inh	KCNQ2 enhance
Cc1ccc(NC(=O)C(OC(=O)c2cc(C)oc2C)c2ccccc2)cc1 (stereo not drawn)	i	nt
CCn1ccnc1CN(C)Cc1cn(-c2cc(C)ccc2C)nc1-c1ccccc1	-8.2*	-8.2
CN(C)CCCNCC(=O)NN(c1ccccc1)c1ccccc1	i	1.5
CC(C)(C)C(=O)c1no[n+]([O-])c1/C(=N/O)C(C)(C)C	-7*	-7
COc1ccc(NC(=O)Cn2c(NCC(C)O)nc3ccccc32)cc1Cl (stereo not drawn)	i	1.1
CCc1ccc(OCC(=O)NNC(=O)c2cc(S(=O)(=O)N(C)C)ccc2N2CCCC2)cc1	i	0.12
CCOc1ccccc1OCC(=O)NCc1ccco1	i	nt
CC(NC(=O)CCCc1nnc2n(C)c(=O)c3sccc3n12)c1ccccc1 (stereo not drawn)	i	0.16
O/C(=C\Sc1nnc(Cc2ccccc2)o1)c1ccc(F)cc1	i	1.4
COc1cccc(C(c2nnnn2CCc2ccccc2)N2CCN(c3ccccc3)CC2)c1OC (stereo not drawn)	-6.7*	-6.7
COC(=O)[C@@H]1C[C@@]2(O)[C@@H](O)[C@@H](O)[C@@H](O)C[C@H]2N1CC(c1ccccc1)c1ccccc1	i	0.5
Oc1ccc(Br)cc1C=Nc1ccc(Cl)cc1	i	2.2
O=C(NC(=S)Nc1cccc(NC(=S)NC(=O)c2ccco2)n1)c1ccco1	i	nt
CCCC(=O)NC(=S)c1c(C)n(C)n(-c2ccccc2)c1=O	i	0.15
CC(=O)C[C@H]1c2ccccc2S(=O)(=O)N1c1ccccc1	i	0.34
Cc1nc(N2CCN(C(=O)c3ccco3)CC2)c2c3c(sc2n1)CCC3	i	1.2
COc1cccc(OCc2cc(C(=O)NCCN3CCCCC3CO)no2)c1 (stereo not drawn)	i	0.27
COC(=O)c1ccc(OC)c(CSc2nnc(COc3cccc(C)c3)o2)c1	-6.1*	-6.1
CC(=O)Nc1ccc(NC(=O)CSc2nc(N)c(NC(=O)c3ccccc3F)c(=O)[nH]2)cc1	i	nt
CS(=O)(=O)N(CC(=O)Nc1ccccc1-c1ccccc1)c1ccccc1	i	nt
